Data from PubChem BioAssay (NCI).
About 83,000 compounds went through this panel and 20% of them were active in at least one assay; those are over-represented in the sample as a whole.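 The test compound was applied at a single concentration to cells in 96-well plates for 48 hours, and percent growth was recorded.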 A number with no mark means an inactive call. The source made the active and inactive calls. The calls were made as follows: active = growth percent below 10; inactive = the rest.

system: SNB-19 CNS; experiment: NCI-60 one-dose screen, 48 h (100 = growth as untreated, 0 = no growth, -100 = all killed); conditions: 10 µM unless noted

SMILES	growth
COC(=O)[C@]12CC[C@@H](C)[C@H](C)[C@@H]1C1=CC(=O)[C@@H]3[C@@]4(C)C[C@@H](OC(C)=O)[C@H](OC(C)=O)[C@@](C)(COC(C)=O)[C@@H]4C(=O)C[C@@]3(C)[C@]1(C)CC2	57%
COc1ccc(/C(=C\c2ccc3c(c2)OCO3)C(=O)Nc2nc3ccccc3s2)cc1OC	101%
O=C1c2cccc3cccc(c23)C(=O)N1CC#Cc1ccc2c3c(cccc13)C(=O)N(CCO)C2=O	96.3%
CCCCC/C(=C\c1ccccc1)C1OC(C)C(C)O1 (centres undefined)	98.6%
COc1ccc2c(c1)c(-c1nc(-c3c[nH]c4ncccc34)cs1)cn2CCNC(=O)OC(C)(C)C	93%
COc1ccc(C2c3ccccc3NC(=O)N2C2CCN(C)CC2)c(OC)c1 (centres undefined)	93%
COc1cccc(-c2nn(-c3ccccc3)cc2-c2ccnc(NCCCNS(=O)(=O)c3ccc(Cl)cc3)c2)c1	52.1%
CC(CNc1nc(Nc2ccc(Cl)c(Cl)c2)nc(C(Cl)(Cl)Cl)n1)N(C)C (centres undefined)	-1.09% (active)
COc1ccc2c(c1)c1nc3cc(C)c(C)cc3nc1n2CCN(C)C	13.6%
Oc1cc(/C=C/c2nc(N3CCOCC3)c3cc(Cl)c(Cl)cc3n2)cc(O)c1O	102%
COC(=O)CCCCCn1c2ccccc2c2c3c(c4c5ccccc5[nH]c4c21)C(=O)N(O)C3=O	29.9%
NCCn1cc(-c2nc(-c3c[nH]c4ncccc34)cs2)c2ccccc21	89.4%
O=C1c2ccccc2NC(c2cn(-c3ccccc3)nc2-c2cccnc2)N1Cc1ccccc1 (centres undefined)	109%
COc1cnc2c(c1)C(=O)c1c-2n(CCCNCCN2CCOCC2)c(=O)c2cc([N+](=O)[O-])ccc12	15.2%
CCCCC[C@H]1C/C=C2/C(=O)C=C[C@@H]2C/C=C\CCCC(=O)O[C@@H](CCCCC)C/C=C2/C(=O)C=C[C@@H]2C/C=C\CCCC(=O)O1	-83.4% (active)
COc1ccc2c(c1)c(-c1nc(-c3c[nH]c4ncccc34)cs1)cn2CCCN1CCCCC1	43.9%
CCN(CC)CCCCCCNc1ccnc2cc(Cl)ccc12	113%
N#Cc1c(-c2ccc(O)cc2)c2c(N)nn(-c3ccccc3)c2[nH]c1=O	99.8%
CC(C)(C)c1[nH]nc2c1C(c1cc3ccccc3[nH]c1=O)Nc1cc(C(=O)OCc3ccccc3)ccc1N2 (centres undefined)	61.7%
c1cnc2[nH]cc(-c3csc(-c4cn(CCCN5CCCCC5)c5ccccc45)n3)c2c1	39.2%

SMILES	growth
COC(=O)[C@]12CC[C@@H](C)[C@H](C)[C@@H]1C1=CC[C@@H]3[C@@]4(C)CC(=O)[C@H](OC(=O)c5ccco5)[C@@]5(C)COC(=C45)C[C@@]3(C)[C@]1(C)CC2	40.4%
O=C1/C(=C\C(Cl)=C/c2ccc([N+](=O)[O-])cc2)SC(=S)N1CCc1ccc(O)cc1	-59.7% (active)
O=c1c(CNc2ccc(S(=O)(=O)Nc3ncccn3)cc2)coc2ccccc12	94.2%
CCN(CC)CCCCCNc1cc(OC(=O)c2ccccc2)cc2cccnc12	101%
COc1cc2c(cc1-c1c(C)noc1C)ncc1nc(C3CC3)n([C@H](C)COC(F)F)c12	60.1%
COc1cc2nc(Cl)nc(Nc3cccc(C(=O)/C=C/c4ccc(F)cc4)c3)c2cc1OC	50.1%
CN1CCN(CCOc2ccc(-c3cnc4c(-c5ccccc5F)cnn4c3)cc2)CC1	69.1%
CN(C)CCCC1(c2ccc(F)cc2)OCc2cc(-c3ccc(C(F)(F)F)nc3)ccc21 (centres undefined)	76.7%
Cn1cc(-c2nc(-c3c[nH]c4ncccc34)cs2)c2cc(Cl)ccc21	74.4%
CCC(CC)C(=O)OC(C)COc1ccc(C(C)(C)C)cc1 (centres undefined)	103%
NCCNc1nc(-c2ccccc2)nc2nc(-c3ccccc3)oc12	89.8%
CCCCN1CCCCn2c1nc1c2c(=O)n(C)c(=O)n1C	104%
CCc1nnc(NC(=O)c2ccoc2COc2ccccc2)s1	42.4%
CC1(C)C(=O)/C(=C\c2cccnc2)C[C@]2(C)[C@H]3CC[C@@H]4[C@@H](C(=O)/C=C/c5ccncc5)CC[C@@]4(C)[C@]3(C)CC[C@@H]12	15.1%
N#C/C(=C\c1ccc(-c2ccc(Br)cc2)o1)c1nc(-c2ccco2)cs1	92.7%
C[C@H]1OC(=O)/C=C/[C@@H](O)[C@@H](O)CCCCCCCC[C@@H]1O	100%
CC[C@]12C=CCN3CC[C@@]4(c5cc([C@H]6CCC(=O)N6)c(OC)cc5N(C)[C@H]4[C@@](O)(C(=O)OC)[C@@H]1OC(C)=O)[C@@H]32	105% [2.5 µM]
NC1=C(C/C(N)=N\O)C(c2ccccc2Cl)c2c(ccc3ccccc23)O1 (centres undefined)	86.8%
Cn1cccc1/C=C1/SC(=S)N(CCc2ccc(O)cc2)C1=O	47.2%
